In all, about 340,000 compounds went through this assay and about 3,300 (0.97%) were called active. Roughly 9% stayed inconclusive and do not appear here. Calls come from the whole dose curve; as a rule, active = well fitted inhibition curve with a large enough effect; inconclusive = small, poorly fitted or top-dose-only effect, or effect the other way; inactive = flat fitted curve, though single readings scatter. The list shows a part of the results.
Experiment: qHTS Assay for Modulators of miRNAs and/or Inhibitors of miR-21; note: nearly all actives have a fitted effect of over 55% in size
Details: HeLa miR-21-FLuc reporter, luciferase luminescence, 48 h; actives lower the signal
Summary of the method: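 HeLa cells stably expressing CMV-driven firefly luciferase with a downstream miR-21 binding sequence, endogenously expressing miR-21, were treated with titrations (up to about 40uM final) for 48 hours at 37 degree Celsius. Luciferase luminescence was read after lysis.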
Potency is the fitted concentration of half-maximal effect.

Potency, active:
Nc1c(C(=O)N2CCCC2)sc2nc(-c3ccccc3)ccc12 3.69 µM
CC(=O)Nc1ccc2c(c1)ncn2-c1ccccc1 7.36 µM
COCCCNc1oc(/C=C/c2ccccc2)nc1C#N 0.464 µM
COc1cc(OC)cc(C(=O)NCC(=O)OCc2nc3ccccc3s2)c1 0.464 µM
CCOc1ccc(CNC(=O)c2ccc(NC(=O)c3nsc4ccccc34)cc2)cc1 1.85 µM
COc1ccccc1NC(=O)c1ccc2[nH]c(C)c(C)c2c1 5.21 µM
Cc1ccccc1-c1ncnn1-c1sc2c(c1C#N)CCCCC2 1.31 µM
CCOC(=O)c1ccc(-c2ccc3c(c2)CCC3)nc1C 1.85 µM
COCCCNC(=O)c1ccc(NC(=O)c2nsc3ccccc23)cc1 3.69 µM
Cc1cccnc1NC(=S)NC(=O)/C=C/c1ccco1 9.27 µM
CN(C)/C=C(/C(=O)c1ccc(Cl)cc1)S(=O)(=O)c1ccccc1 18.5 µM
CSc1n[nH]c(-c2ccc(C(F)(F)F)cc2)n1 7.36 µM
Cc1cc(C)n2ncc(C(=O)NCCc3ccccc3)c2n1 18.5 µM
COc1ccc(NC(=S)NC(=O)c2ccc(Br)o2)cc1 3.29 µM
CCCOc1ccccc1/C=C(\C#N)C(=O)Nc1cccnc1 8.26 µM
COC(=O)c1ccc(COc2ccccc2/C=C(\C#N)C(=O)Nc2ccc(C)cc2)cc1 7.36 µM
Cc1cc(/C=C(\C#N)C(=O)Nc2ccccc2)c(C)n1-c1cccnc1 1.65 µM
COc1ccc(N=Nc2c(C)[nH][nH]c2=O)cc1 10.4 µM
COc1ccc(N=Nc2c(C)n[nH]c2C)cc1 10.4 µM
CCOC(=O)c1ccc2[nH]c3c(c2c1)CCCC3NC=O (configuration not stated) 16.5 µM
O=C(Cc1ccccc1F)Nc1ccc2c(c1)CCC2 3.29 µM
O=C(Cc1ccc2c(c1)CCCC2)Nc1ccc2ccccc2c1 13.1 µM
O=C(Cc1ccccc1F)Nc1ccc(SC(F)F)cc1 2.07 µM
COc1ccc2c(c1OC)C(=O)OC2Nc1nc(-c2cc3cc(Br)ccc3oc2=O)cs1 (configuration not stated) 5.85 µM
Cc1cc(C(=O)CSc2ncccn2)c(C)n1-c1cccc(F)c1 0.736 µM
COc1cc(O)c2c(=O)c3c(OC)c(O)ccc3oc2c1 13.1 µM
COc1ccc(C(=O)Cn2c(=N)n(C)c3ccccc32)cc1 0.736 µM
CCn1c(=N)n(CC(=O)c2ccc(Cl)c(Cl)c2)c2ccccc21 6.56 µM
COc1ccc(C2NN=C(c3ccc(C)cc3)S2)cc1 (configuration not stated) 1.17 µM
CCOc1cc(C2NN=C(c3ccc(C)cc3)S2)ccc1O (configuration not stated) 4.65 µM
N#C/C(=N\Nc1ccc(Cl)cc1)C(=N)N1CCCCCC1 0.585 µM
N#C/C(=N\Nc1ccc(Br)cc1)C(=N)N1CCOCC1 7.36 µM
Cc1ccc(N/N=C(\C#N)C(=N)N2CCCCC2)cc1 0.521 µM
CCN(CC)C(=N)/C(C#N)=N/Nc1ccc(C)cc1 3.29 µM
N#C/C(=N\Nc1ccccc1F)C(=N)N1CCCCC1 1.65 µM
COc1ccc(N/N=C(\C#N)C(=N)N2CCCCC2)cc1 4.65 µM
Cc1ccc(N/N=C(\C#N)C(=N)N2CCOCC2)cc1 10.4 µM
N#C/C(=N\Nc1ccccc1)C(=N)N1CCCCCC1 2.07 µM
CCN=c1scc(-c2ccco2)n1/N=C/c1ccc(O)cc1 4.14 µM
c1ccc(OCc2nc(-c3cccs3)no2)cc1 13.1 µM
Fc1ccc(OCc2nc(-c3cccs3)no2)cc1 6.56 µM
O=[N+]([O-])c1ccccc1OCc1nc(-c2cccs2)no1 2.61 µM
COc1cc(OC)cc(-c2nc3cc(C)ccc3o2)c1 1.65 µM
COc1ccc(-c2nc3cc([N+](=O)[O-])ccc3o2)cc1 0.293 µM
Cc1ccc2oc(-c3ccccc3)nc2c1 6.56 µM
O=c1c2cn[nH]c2[nH]c(=S)n1-c1ccccc1F 0.927 µM
Nc1c(-c2ccc(Cl)cc2)cnc2c(-c3ccccc3)cnn12 0.414 µM
c1ccc(-c2cc3nccc(-c4ccccn4)n3n2)cc1 3.69 µM
Nc1c(-c2cccs2)cnc2c(-c3ccc(F)cc3)cnn12 0.329 µM
COc1ccc(-c2cnc3c(-c4ccc(F)cc4)cnn3c2N)cc1 0.521 µM
Nc1c(-c2ccccc2)cnc2cc(-c3ccccc3)nn12 0.414 µM
Nc1c(-c2ccc(Cl)cc2)nnn1-c1ccccc1 2.33 µM
Nc1c(-c2ccccc2)cnc2c(-c3ccccc3)cnn12 0.0927 µM
Nc1c(-c2ccc(Cl)cc2)cnc2c(-c3ccc(F)cc3)cnn12 0.585 µM
Nc1c(-c2cccc(Cl)c2)cnc2c(-c3ccccc3)cnn12 1.65 µM
Nc1c(-c2ccc(Cl)cc2)cnn1-c1ccccc1 1.65 µM
CC(=O)Nc1cccc(NC(=O)c2ccc(COc3ccccc3)cc2)c1 1.47 µM
O=C(Nc1ccccc1F)c1ccc(OCc2ccccc2)cc1 5.21 µM
CCOC(=O)C(=O)N(Nc1ccc(C)cc1)c1ccc(C)cc1 9.27 µM
O=C(O)c1ccc(N=NNc2cccc([N+](=O)[O-])c2)cc1 5.85 µM
CC(=O)/C(N=Nc1ccc2c(c1)OCO2)=C(\C)O 6.56 µM
CCOC(=O)/C(N=Nc1ccc2c(c1)OCO2)=C(\C)O 4.65 µM
C/C(=N\NC(=O)COc1ccccc1[N+](=O)[O-])c1cccs1 5.21 µM
C/C(=N\NC(=O)COc1ccccc1)c1cccs1 14.7 µM
Cc1ccn(-c2cccc(-n3ccc(C)n3)n2)n1 2.61 µM
O=C(NC1CCCCC1)C(=O)c1c[nH]c2ccccc12 4.14 µM
O=C(NCC1CCCO1)C(=O)c1c[nH]c2ccccc12 (configuration not stated) 18.5 µM

— PubChem BioAssay AID2289 (National Center for Advancing Translational Sciences (NCATS), 2010)
